According to PubChem BioAssay AID2673 (National Center for Advancing Translational Sciences (NCATS), 2010):
Inconclusive results are not listed. A call without a number means that no potency is given here. Activity calls are given as the source filed them. Calls come from the whole dose curve; as a rule, active = well fitted activation curve with a large enough effect; inconclusive = small, poorly fitted or top-dose-only effect; inactive = no such curve, though single readings can be large or run the other way.

Test: qHTS Multiplex Assay to Identify Dual Action Probes in a Cell Model of Huntington: Cytoprotection confirmation (ATP)
Method in brief: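 Cell survival measured by luminescent ATP content (ATPlite) in tebufenozide-induced (100 nM) PC12 HTTQ103-GFP cells treated with compounds, in phenol red-free DMEM with equine and calf serum.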

| Structure (SMILES) | Potency |
| --- | --- |
| Cc1cccc(/C=N/NC(=O)c2cc3c(s2)-c2ccccc2CC3)c1 | inactive |
| O=C(O)c1cc(=O)c2ccc(Cl)cc2[nH]1 | inactive |
| CC(C(=O)O)c1ccc(N2Cc3ccccc3C2=O)cc1 (centres undefined) | inactive |
| CC(=O)c1n[nH]nc1NC(=O)c1ccccc1 | inactive |
| CCc1ccc2oc(-c3cc(N)ccc3O)nc2c1 | inactive |
| Cn1nnnc1Sc1ncnc2scc(-c3ccc4c(=O)ccoc4c3)c12 | inactive |
| CCN(Cc1ccncc1)C(=O)c1cc(Br)cc(Br)c1O | inactive |
| Cn1nnnc1Sc1ncnc2scc(-c3cc4ccccc4o3)c12 | inactive |
| Cn1nnnc1Sc1ncnc2scc(-c3cccc([N+](=O)[O-])c3)c12 | 25.1 µM (active) |
| CCCn1nc([N+](=O)[O-])c(C(C#N)c2nc3ccccc3s2)c(Cl)c1=O (centres undefined) | inactive |
| Cn1nnnc1Sc1ncnc2scc(-c3cccc(C(F)(F)F)c3)c12 | 14.1 µM (active) |
| Cn1nnnc1Sc1ncnc2scc(-c3ccc(C(=O)OC(C)(C)C)cc3)c12 | inactive |
| C=C1CCC2[C@](C)(CO)[C@H](O)CC[C@@]2(C)[C@@H]1C/C=C1/C(=O)OC[C@H]1O (some centres undefined) | inactive |
| CN(C)CCCSc1ccccc1NC(=O)/C=C\c1ccccc1 | inactive |
| CC(C(=O)O)c1ccc(CC2CCCC2=O)cc1 (centres undefined) | inactive |
| NC(=O)C1CCN(CCC(=O)Nc2ccc(Br)cc2)CC1 | inactive |
| CCN(CC)CCNc1ccc(CO)c2sc3ccccc3c(=O)c12 | inactive |
| Cn1nnnc1Sc1ncnc2scc(-c3ccc(S(C)(=O)=O)cc3)c12 | 17.8 µM (active) |
| COc1ccccc1-c1csc2ncnc(Sc3nnnn3C)c12 | inactive |
